# Marburg entry inh: blocks Marburg virus binding to or entry into cells; Marburg virus pseudotyped entry inhibition, cell reporter; Potency, µM (doses to about 37.8 µM), actives largely listed as inhibitors; 300,000 tested, 1.8% active; calls by dose curve; tested in HEK293 cells
# HCV inhibitor: blocks hepatitis C virus; Huh7.5.1 HCVcc-Cre infection, luciferase reporter, 44 h; Potency, µM (doses to about 41.8 µM), most hits filed as inhibitors; 340,000 tested, 3.4% active
#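 Seed cells (1,000/well) for 4 h; treat with compound and infect with HCVcc-Cre, moi about 0.5. Incubate 44 h, then detect luciferase activity.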
# Pf growth 48h: P. falciparum growth inhibition at 48 hours (one generation). AID 504832. P. falciparum luciferase growth in erythrocytes, 48 h. Potency, µM (top dose mostly 28.7 µM), most hits filed as inhibitors. 310,000 tested, 5.9% active
#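 Luciferase-expressing P. falciparum in infected erythrocytes (2% hematocrit, 0.1% parasitemia final) in RPMI 1640/0.5% Albumax were exposed to compound for 48 hours at 37 C, 5% CO2; growth read as luminescence.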
# Pf growth 96h: P. falciparum growth inhibition at 96 hours | P. falciparum luciferase reporter growth, 96 h | Potency, µM (highest dose often 28.7 µM), usual class: inhibitors | 320,000 tested, 6.9% active | AID 504834
#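 P. falciparum expressing integrated firefly luciferase grown in erythrocytes (2% hematocrit, 0.05% parasitemia final) with compounds for 96 hours at 37 C, 5% CO2. Growth inhibition read as loss of luminescence after adding luciferase detection reagent.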
# Lassa entry inh: blocks Lassa virus binding to or entry into cells. Lassa virus pseudotype entry inhibition, cell reporter. Potency, µM (series often up to 37.9 µM), actives largely listed as inhibitors. 300,000 tested, 1.2% active. AID 540256; calls by dose curve; tested in HEK293 cells; also: nearly all actives have a fitted effect of over 50% in size
# HCMV antiviral: human cytomegalovirus inhibition; 410,000 tested, 4.5% active; activity change, negative = inhibition, % at 57.5 µM; HFF cells, HCMV-luciferase reporter, 72 h; stronger effect = lower value; in the data active = activity change below about -60%; inconclusive = no clear call, values can overlap the other calls; inactive = above about -39%
#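 Human foreskin fibroblasts infected with luciferase-reporter HCMV at MOI 1 PFU/cell, compounds at two doses. Luciferase measured 72 h post infection; normalized to buffer-only basal and Salinomycin (10uM) controls.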
# Numbers stand for hits; n = inactive; u = inconclusive; x = no result shown; [ ] = remark or other dose. An excerpt weighted towards active compounds, which were near 14% of everything screened. Unless noted, calls follow the shape of the dose curve; as a rule, active = well fitted inhibition curve with a large enough effect; inconclusive = small, poorly fitted or top-dose-only effect, or another doubt; inactive = no such curve, though single readings can be large or run the other way.
SMILES,Marburg entry inh,HCV inhibitor,Pf growth 48h,Pf growth 96h,Lassa entry inh,HCMV antiviral
O=C(NCCc1ccccn1)c1n[nH]c(=O)c2ccccc12,n,n,n,13.1µM,n,n
CC1=NN(c2nc3ccccc3[nH]2)C(=O)C1Cc1ccccc1 (stereo not drawn),u,3.5µM,2.6µM,4.1µM,u,x
O=C(COC(=O)C1(c2ccccc2)CC1)N1CCN(c2ccc(F)cc2)CC1,n,u,n,10.4µM,n,n
CN(C)Cc1c(-c2ccc(Cl)cc2)nc2ccccn12,u,n,n,n,n,n
CCNC(=O)c1cc2c(c(-c3cccc(-c4cccc(C(=O)N(C)C)c4)c3)n1)[C@@H](CCO)N(S(=O)C(C)(C)C)C2 (stereo partly drawn),x,x,x,x,x,n
COC1C(OC(=O)/C=C/C=C/C=C/C=C/C(=O)O)CCC2(CO2)C1C1(C)OC1CC=C(C)C (stereo not drawn),x,x,0.0038µM,u,x,x
CCOc1ccc(-c2nnc(NC(=O)C3CCCC3)o2)cc1,n,n,n,n,n,n
O=C(Nc1ccccc1O)c1ccc(C(=O)c2ccccc2)o1,n,u,8.28µM,u,u,n
COCCCNC(=O)C(C#N)c1nc2ccccc2nc1N1CCCC1 (stereo not drawn),n,n,8.3µM,7.4µM,n,n
CC(=O)[C@H]1CCC2C3CC=C4C[C@@H](OS(=O)(=O)O)CC[C@]4(C)C3CC[C@@]21C (stereo partly drawn),n,x,x,x,u,x
CCN(Cc1ccncc1)C(=O)CC1C(=O)NCCN1Cc1ccc(F)c(F)c1 (stereo not drawn),x,n,n,u,x,-77.9
CCCn1c(=S)[nH]c2cc(C(=O)N3CCN(C(=O)OCC)CC3)ccc2c1=O,n,n,n,u,n,n
COc1ccc(C2C=C(C34CC5CC(CC(C5)C3)C4)NC(=S)N2)cc1 (stereo not drawn),14.6µM,n,9.28µM,11.7µM,u,n
Cc1onc(-c2c(F)cccc2Cl)c1C(=O)Nc1ccc(OC(C)C)cc1,n,x,x,x,n,n
CN(C)c1ccc(/C=N/n2c(COc3ccccc3)n[nH]c2=S)cc1,n,n,n,n,0.92µM,n
COC1C(OC(=O)/C=C/C=C/C=C/C=C/C(=O)O)CCC2(CO2)C1C1(C)OC1CC=C(C)C (stereo not drawn) (tested in a mixture with another compound),n,n,x,x,n,n
CCCCCCN1C[C@@H](O)[C@H](n2cc(COC(=O)c3ccccc3)nn2)C[C@@H]1c1ccc(OC)cc1,x,x,x,x,x,-101
O=c1[nH]c(CN2CCN(Cc3ccccc3)CC2)nc2scc(-c3ccccc3)c12,n,u,u,n,u,n
CC[n+]1c(/C=C/c2ccc(OC(C)=O)c(OC)c2)ccc2ccccc21,x,n,u,u,x,n
O=C(O)c1ccc(N/N=C/C=C/c2ccc([N+](=O)[O-])o2)cc1,n,n,n,u,x,n
CCOc1ccccc1OCC(=O)Nc1nnc(COC)s1,n,n,n,n,n,-102
Nc1c(Cl)cc(-c2cn(CCC(=O)O)c(=O)cn2)cc1Cl,x,x,x,x,x,n
Cc1nc(N2CCOCC2)c2c(C(=O)NCc3ccc(Cl)cc3)c(C)oc2n1,x,x,x,x,n,n
Cc1cn(CC(=O)NCCc2ccccn2)c(=O)[nH]c1=O,x,2.82µM,x,x,x,n
COc1ccc(CCNC(=O)C(=O)NCC(c2cccnc2)N2CCN(c3ccccc3)CC2)cc1 (stereo not drawn),x,x,x,x,n,u
SMILES,Marburg entry inh,HCV inhibitor,Pf growth 48h,Pf growth 96h,Lassa entry inh,HCMV antiviral
Cc1cccc(C)c1N1CCN(c2ccc3nnc(C(F)(F)F)n3n2)CC1,u,n,9.28µM,x,u,n
C[C@@H]1CN([C@@H](C)CO)C(=O)c2cc(Br)cnc2O[C@@H]1CN(C)Cc1ccc(Oc2ccccc2)cc1,x,x,x,x,x,n
O=C(Nc1cccc(C(=O)N2CCCCC2)c1)c1ccccc1,x,n,x,x,u,n
NC(=S)NN=CCn1cc([N+](=O)[O-])c(=O)[nH]c1=O,n,n,x,x,n,n
COC(=O)C(CC(C)C)NC(=O)/C=C/c1ccccc1Cl (stereo not drawn),u,n,13µM,n,u,n
COc1ccc(S(=O)(=O)N2CCC(Oc3ccc(-n4cnnn4)cc3)CC2)cc1OC,n,x,x,x,n,-63.6
Fc1ccc(CN2CCCN(Cc3nc(-c4ccc5c(c4)OCO5)no3)CC2)cc1,x,n,n,n,x,n
CCSc1nnc(-c2ccccc2SC)o1,n,n,n,8.3µM,n,n
CC(C)CN(C(=O)CSc1nc2ccccc2[nH]1)C1CCS(=O)(=O)C1 (stereo not drawn),n,n,x,x,n,n
O=C(CCSCCc1ccccn1)Nc1ccc(Cc2ccncc2)cc1,n,n,u,12µM,u,n
Nc1cccc(-n2nnnc2CN2CCOCC2)c1,n,n,n,10.4µM,n,n
CC(C)(C)OC(=O)N1CCC(c2c(C(=O)N3CCOCC3)cnn2-c2cccc(F)c2)CC1,x,x,x,x,u,n
CC1(C(=O)NS(=O)(=O)Cc2ccccc2)CCN1C(=O)Cc1ccccc1 (stereo not drawn),x,x,x,x,x,n
O=C(CCCC(=O)N(c1cccc(F)c1)C(C(=O)NC1CCCC1)c1ccc(O)cc1)Nc1ccccn1 (stereo not drawn),n,n,u,n,u,n
COCCNC(=O)C1(C)CCN(C(=O)c2cccnc2Oc2ccccc2)C1 (stereo not drawn),x,x,x,x,x,n
COc1ccccc1NS(=O)(=O)c1cc(NC(=S)NCCN2CCOCC2)ccc1N1CCOCC1,n,n,u,14.7µM,n,n
O=C1N[C@@H](Cc2ccccc2)C(=O)N2[C@H]1CSCCS2(=O)=O,x,x,x,x,n,n
O=C(CCC1CCCN(C(=O)CCN2CCCCC2=O)C1)NCc1ccccc1F (stereo not drawn),n,n,n,n,n,-105
CCOc1ccccc1-c1nc(-c2cc3ccccc3nc2OC)no1,u,11µM,n,u,n,n
O=[N+]([O-])c1ccc(N2CCCCCC2)c2nonc12,n,n,n,n,u,n
COc1ccc(-n2nc([N+](=O)[O-])c(=NC3CCN(Cc4ccccc4)CC3)n2O)cc1,u,u,n,n,n,-63
COc1ccc(N/N=C(/C(C)=O)N2CCCc3ccccc32)cc1,n,n,n,12µM,n,n
O=C(Nc1cccc(-n2cnnn2)c1)C1CCCN(Cc2cccc(C(F)(F)F)c2)C1 (stereo not drawn),u,u,15µM,n,n,x
COc1ccc2c3n(nc2c1)CCN=C3c1cc(Cl)c(N)c(Cl)c1,x,u,13.1µM,u,x,n
C=CCNc1nc(N)c([N+](=O)[O-])c(N2CCCCCC2)n1,u,u,n,n,n,n
Cc1c(Cl)cccc1NC(=S)C(=C([O-])c1ccc(Cl)s1)[n+]1ccccc1,u,n,x,x,n,n

# Bioassay records: PubChem, National Center for Advancing Translational Sciences (NCATS)
